“And” between values parts separate entries of the source, which are not always exact repeats. Equal values may be shown once. Inconclusive results are not listed. The source made the active and inactive calls. The calls were made as follows, unless noted: active = hit-call score of the fitted dose curve at least 0.9, where 1 is the maximum; inconclusive = response in the unintended direction; inactive = score below 0.9.

Assay [1] has as its target Bile acid receptor (Homo sapiens) (UniProt Q96RI1). Description: ATG_IR1_CIS: Attagene CIS-FACTORIAL HepG2 Assay for human Nuclear Receptor Subfamily 1 Group H Member 4 (NR1H4), IR1 submotif (AID 2282946; active = hit-call score of the fitted dose curve at least 0.9, where 1 is the maximum; inactive = score below 0.9). Conditions: IR1 reporter transcription, actives raise or lower the signal. The essentials:
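Readout: reporter transcript levels by RT-PCR with fluorescent capillary electrophoresis, from HepG2 cells transiently transfected with multiplexed cis-regulated reporters and dosed 24 h. Gain- or loss-of-signal fitted versus DMSO negative control.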

A short description of assay [2]: ATG_PPRE_CIS: Attagene CIS-FACTORIAL HepG2 Assay for human Peroxisome Proliferator-activated Response Element (PPRE) (AID 2282958; active = hit-call score of the fitted dose curve at least 0.9, where 1 is the maximum; inactive = score below 0.9). Particulars: HepG2 PPRE cis-element reporter, Attagene transcription factor profiling; actives raise or lower the signal. The procedure, abridged: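 Cells are first transfected transiently with the multiplexed reporter library, then dosed for 24 h. Total RNA is reverse-transcribed, amplified, fluorescently end-labeled and HpaI-cut before capillary electrophoresis; activity is fitted bidirectionally against DMSO controls.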

For assay [3], the target named is Nuclear receptor subfamily 1 group I member 3 (Homo sapiens) (UniProt Q14994). Nature of the assay: ATG_CAR_TRANS: Attagene TRANS-FACTORIAL HepG2 Assay for human Constitutive Androstane Receptor (CAR) (AID 2282969).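 Also: activators raise reporter mRNA above DMSO so AC50 marks induction.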 Particulars: HepG2 Attagene TRANS-FACTORIAL CAR reporter. The procedure, abridged:
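Steps: transient transfection of HepG2 with multiple GAL4-UAS reporter units; 24 h compound incubation; RNA isolation, RT-PCR, 6-FAM primer extension, HpaI digest; capillary electrophoresis. Gain-of-signal relative to DMSO negative control.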

Assay [4] has as its target Glucocorticoid receptor (Homo sapiens) (UniProt P04150). Description: ATG_GR_TRANS: Attagene TRANS-FACTORIAL HepG2 Assay for human Glucocorticoid Receptor (GR) (AID 2282978).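 Also: activators score as hits since higher reporter transcript over DMSO is fitted.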 Particulars: HepG2 Attagene TRANS GR reporter, mRNA transcription. The essentials: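 In this trans-factorial format, exogenous NR-GAL4 chimeric proteins in transfected HepG2 cells regulate GAL4-UAS reporter transcription. After 24 h treatment, reporter mRNA induction relative to DMSO is read by RT-PCR and capillary electrophoresis.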

Assay [5] deals with Nuclear receptor subfamily 4 group A member 2 (Homo sapiens) (UniProt P43354). Description: ATG_NURR1_TRANS: Attagene TRANS-FACTORIAL HepG2 Assay for human Nuclear Receptor Related Protein 1 (NURR1) (AID 2282985). Conditions: HepG2 Attagene TRANS reporter, mRNA readout. The essentials: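 Chimeric NR-Gal4 proteins were expressed in human HepG2 cells bearing GAL4-UAS reporter units, and induced reporter mRNA was quantified 24 h post-dosing by RT-PCR and capillary electrophoresis.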

Assay [6] can be described thus: ATG_NF_kB_CIS: Attagene CIS-FACTORIAL HepG2 Assay for human Nuclear Factor Kappa B (NF-kB) (AID 2282991; active = hit-call score of the fitted dose curve at least 0.9, where 1 is the maximum; inactive = score below 0.9). Particulars: HepG2 Attagene cis-factorial NF-kB reporter mRNA; actives raise or lower the signal. The essentials: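 Endogenous transcription factor activity in HepG2 was captured via cis-regulated reporter constructs; after 24 h dosing, reporter mRNA was reverse-transcribed, amplified, fluorescently labelled and sized by capillary electrophoresis, with activity fitted bidirectionally relative to DMSO.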

For assay [7], the target named is human Peroxisome Proliferator-activated Receptor delta (PPARd), PPARD (gene 5467) (UniProt Q03181). Nature of the assay: ATG_PPARd_TRANS: Attagene TRANS-FACTORIAL HepG2 Assay for human Peroxisome Proliferator-activated Receptor delta (PPARd) (AID 2283002). The procedure, abridged:
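HepG2 cells transiently transfected with multiplexed GAL4-UAS reporter units and exogenous chimeric NR-Gal4 proteins; 24 h compound exposure. Reporter mRNA measured by RT-PCR, 6-FAM labelling, HpaI digestion and capillary electrophoresis; gain of signal versus DMSO.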

Assay [8] has as its target Nuclear receptor subfamily 1 group I member 2 (Homo sapiens) (UniProt O75469). Description: ATG_PXR_TRANS: Attagene TRANS-FACTORIAL HepG2 Assay for human Pregnane X Receptor (PXR) (AID 2283008). The procedure, abridged: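 Multiplexed TRANS reporter panel in HepG2; this component tracks PXR-Gal4-driven reporter mRNA after 24 h dosing, measured by RT-PCR with capillary electrophoresis fluorescence, fitted against DMSO.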

Assay [9] deals with human Vitamin D Receptor (VDR), VDR (gene 7421) (UniProt P11473). Nature of the assay: ATG_VDR_TRANS: Attagene TRANS-FACTORIAL HepG2 Assay for human Vitamin D Receptor (VDR) (AID 2283022). The essentials: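 RT-PCR/capillary electrophoresis read-out of reporter mRNA induction in transiently transfected HepG2; 24 h dosing; chimeric NR-Gal4 (TRANS format); gain-of-signal fit against DMSO baseline.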

The nature of assay [10]: ATG_XTT_Cytotoxicity: Cytotoxicity Assessment in the Attagene TRANS-FACTORIAL HepG2 Assay (AID 2283584). The procedure, abridged: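 XTT readout of cell number in transfected HepG2 cells, 24 h post-dosing; DMSO serves as negative control and baseline, with activity taken as loss of viability signal.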
Assay [11] can be described thus: TOX21_p53_BLA_p3_viability: Viability Assessment in the Tox21 HCT-116 p53 Agonism Beta-lactamase Assay, Phase 3 (AID 2283593).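 Also: cells exposed to compound for 16 h before reading.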 The procedure, abridged: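 HCT-116 cells (4000/well) rested 5 h at 37C, then got DMSO compounds by pin tool (217-fold dilution) for 16 h at 37C, 5% CO2. After the bla read, CellTiter-Glo was added and luminescence read at 30 min, room temperature.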

Assay [12] deals with Retinoic acid receptor alpha (Homo sapiens) (UniProt P10276). Description: ATG_DR5_RAR_CIS: Attagene CIS-FACTORIAL HepG2 Assay for human Retinoic Acid Receptor Alpha (RARE), DR5 submotif (AID 2282934; active = hit-call score of the fitted dose curve at least 0.9, where 1 is the maximum; inactive = score below 0.9). Conditions: HepG2 Attagene cis-factorial RARE DR5 reporter, mRNA; actives raise or lower the signal. The essentials: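 HepG2 cells transiently transfected with multiplexed reporter units under cis (DR5 RARE) promoters, so endogenous transcription factor activity is measured. After 24 h compound exposure, reporter mRNA is quantified by RT-PCR with fluorescent labelling and capillary electrophoresis; bidirectional fitting versus DMSO.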

The nature of assay [13]: ATG_M_19_TRANS: Attagene TRANS-FACTORIAL HepG2 Assay for M19 Transcription Factor (Internal Marker) (AID 2282974). Particulars: HepG2 Attagene TRANS-FACTORIAL M19 internal marker reporter. The procedure, abridged:
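Cells: human HepG2, transiently transfected with multiplexed reporter transcription units. Exposure: 24 h. Detection: RT-PCR of reporter mRNA with capillary electrophoresis. Analysis: gain-of-signal vs DMSO.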

Assay [14] has as its target human Peroxisome Proliferator-activated Receptor alpha (PPARa), PPARA (gene 5465) (UniProt Q07869). Nature of the assay: ATG_PPARa_TRANS: Attagene TRANS-FACTORIAL HepG2 Assay for human Peroxisome Proliferator-activated Receptor alpha (PPARa) (AID 2283001). The essentials: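 Exposure: 24 h, transiently transfected HepG2 cells. Endpoint: GAL4-UAS reporter mRNA, RT-PCR with capillary electrophoresis fluorescence. Baseline: DMSO; increases fitted.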

Assay [15] deals with human RAR-related Orphan Receptor beta (RORb), RORB (gene 6096) (UniProt Q92753). Nature of the assay: ATG_RORb_TRANS: Attagene TRANS-FACTORIAL HepG2 Assay for human RAR-related Orphan Receptor beta (RORb) (AID 2283010). The essentials: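 HepG2, transient MRTU transfection (GAL4-UAS reporters, exogenous NR-Gal4 chimeras); 24 h compound exposure; total RNA → RT-PCR → 6-FAM primer extension → HpaI digest → CE fluorescence. Positive direction vs DMSO baseline.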

The target in assay [16] is human RAR-related Orphan Receptor gamma (RORg), RORC (gene 6097) (UniProt P51449). Description: ATG_RORg_TRANS: Attagene TRANS-FACTORIAL HepG2 Assay for human RAR-related Orphan Receptor gamma (RORg) (AID 2283011). The procedure, abridged:
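Transient MRTU transfection of HepG2 (TRANS format, exogenous NR-Gal4 chimera). 24 h dosing. Total RNA → oligo(dT) RT → PCR → 6-FAM labelling → HpaI cut → CE. Gain vs DMSO.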

Assay [17] is described as follows: CCTE_Harrill_HTTr_Viability_MCF7: CCTE's 6-hour Cell Viability Assessment for the High-Throughput Transcriptomics (HTTr) Platform, in MCF-7 cells cultured in DMEM + 10% fetal bovine serum, Harrill Lab (AID 2284010; active = hit-call score of the fitted dose curve at least 0.9, where 1 is the maximum; inactive = score below 0.9). The essentials:
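PI exclusion, high-content imaging; 8-pt dilution series, 6 h exposure; bidirectional fit vs DMSO (neg. ctrl/baseline); gain of signal = loss of membrane integrity.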

Assay [18] is described as follows: CCTE_Harrill_HTTr_Apoptosis_MCF7: CCTE's 6-hour Apoptosis Assessment for the High-Throughput Transcriptomics (HTTr) Platform, in MCF-7 cells cultured in DMEM + 10% fetal bovine serum, Harrill Lab (AID 2284011; active = hit-call score of the fitted dose curve at least 0.9, where 1 is the maximum; inactive = score below 0.9). The essentials:
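Read-out: CellEvent Caspase 3/7 Green signal by high content imaging, gain-of-signal indicating apoptosis. MCF-7 cells, DMEM + 10% FBS, eight-point dilution series, 6 h exposure. Curves fitted bidirectionally relative to DMSO negative control.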

The target of assay [19] is Oxysterols receptor LXR-alpha (Homo sapiens) (UniProt Q13133). Description: ATG_LXRa_TRANS: Attagene TRANS-FACTORIAL HepG2 Assay for human Liver X Receptor alpha (LXRa) (AID 2282980). Conditions: HepG2 Attagene TRANS reporter, LXRa transactivation. The essentials:
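Read-out: reporter transcript levels by RT-PCR plus capillary electrophoresis, fluorescence intensity. Transiently transfected HepG2, exogenous NR-GAL4 chimera, GAL4-UAS reporters; 24 h compound exposure. Activity = increase over DMSO negative control.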

The target of assay [20] is Retinoic acid receptor RXR-alpha (Homo sapiens) (UniProt P19793). Nature of the assay: ATG_RXRa_TRANS: Attagene TRANS-FACTORIAL HepG2 Assay for human Retinoid X Receptor alpha (RXRa) (AID 2283012). The essentials:
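Read-out: fluorescent reporter-transcript fragments quantified by capillary electrophoresis after RT-PCR. Transiently transfected HepG2 cells carrying GAL4-UAS reporters and NR-GAL4 chimeras were exposed to chemical for 24 h; activity scored as increase over DMSO.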

Retinoic acid receptor alpha (Homo sapiens), sequence (P10276 whole entry, looked up): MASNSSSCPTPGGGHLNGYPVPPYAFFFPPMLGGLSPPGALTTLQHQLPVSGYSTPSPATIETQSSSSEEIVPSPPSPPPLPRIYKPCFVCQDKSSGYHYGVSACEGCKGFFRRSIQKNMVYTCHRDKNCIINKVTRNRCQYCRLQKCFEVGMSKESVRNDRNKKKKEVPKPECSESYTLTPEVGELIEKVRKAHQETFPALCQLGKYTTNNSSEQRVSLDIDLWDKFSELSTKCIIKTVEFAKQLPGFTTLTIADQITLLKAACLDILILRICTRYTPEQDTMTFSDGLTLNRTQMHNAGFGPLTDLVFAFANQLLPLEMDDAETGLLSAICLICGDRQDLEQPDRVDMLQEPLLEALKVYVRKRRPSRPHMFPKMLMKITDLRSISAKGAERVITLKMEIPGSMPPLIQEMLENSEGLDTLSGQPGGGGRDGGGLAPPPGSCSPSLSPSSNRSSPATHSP
human Peroxisome Proliferator-activated Receptor delta (PPARd), PPARD (gene 5467), sequence (Q03181 whole entry, looked up, the tested form may be a part): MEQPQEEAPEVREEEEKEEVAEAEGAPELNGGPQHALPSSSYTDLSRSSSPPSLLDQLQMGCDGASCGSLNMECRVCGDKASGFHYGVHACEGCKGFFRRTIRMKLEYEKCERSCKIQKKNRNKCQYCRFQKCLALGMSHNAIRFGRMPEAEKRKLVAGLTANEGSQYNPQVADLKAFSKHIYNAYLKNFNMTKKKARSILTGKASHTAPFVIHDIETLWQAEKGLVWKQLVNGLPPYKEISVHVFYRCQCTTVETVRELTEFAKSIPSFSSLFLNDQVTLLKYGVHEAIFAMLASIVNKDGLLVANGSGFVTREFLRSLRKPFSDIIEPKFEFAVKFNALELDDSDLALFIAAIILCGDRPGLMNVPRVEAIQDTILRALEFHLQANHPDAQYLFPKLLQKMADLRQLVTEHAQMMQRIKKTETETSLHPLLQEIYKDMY
Nuclear receptor subfamily 1 group I member 3 (Homo sapiens), sequence (Q14994 whole entry, looked up, the tested form may be a part): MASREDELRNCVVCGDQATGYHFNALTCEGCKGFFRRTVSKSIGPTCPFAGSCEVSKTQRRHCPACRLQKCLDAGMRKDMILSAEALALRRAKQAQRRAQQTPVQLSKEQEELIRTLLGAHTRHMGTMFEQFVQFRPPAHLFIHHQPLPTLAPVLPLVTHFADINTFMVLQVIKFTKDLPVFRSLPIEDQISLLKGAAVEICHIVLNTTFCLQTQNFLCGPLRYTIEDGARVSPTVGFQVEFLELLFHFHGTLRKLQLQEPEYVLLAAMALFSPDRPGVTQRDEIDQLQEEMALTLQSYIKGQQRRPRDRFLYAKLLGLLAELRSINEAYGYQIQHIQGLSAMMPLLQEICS
Nuclear receptor subfamily 4 group A member 2 (Homo sapiens), sequence (P43354 whole entry, looked up, the tested form may be a part): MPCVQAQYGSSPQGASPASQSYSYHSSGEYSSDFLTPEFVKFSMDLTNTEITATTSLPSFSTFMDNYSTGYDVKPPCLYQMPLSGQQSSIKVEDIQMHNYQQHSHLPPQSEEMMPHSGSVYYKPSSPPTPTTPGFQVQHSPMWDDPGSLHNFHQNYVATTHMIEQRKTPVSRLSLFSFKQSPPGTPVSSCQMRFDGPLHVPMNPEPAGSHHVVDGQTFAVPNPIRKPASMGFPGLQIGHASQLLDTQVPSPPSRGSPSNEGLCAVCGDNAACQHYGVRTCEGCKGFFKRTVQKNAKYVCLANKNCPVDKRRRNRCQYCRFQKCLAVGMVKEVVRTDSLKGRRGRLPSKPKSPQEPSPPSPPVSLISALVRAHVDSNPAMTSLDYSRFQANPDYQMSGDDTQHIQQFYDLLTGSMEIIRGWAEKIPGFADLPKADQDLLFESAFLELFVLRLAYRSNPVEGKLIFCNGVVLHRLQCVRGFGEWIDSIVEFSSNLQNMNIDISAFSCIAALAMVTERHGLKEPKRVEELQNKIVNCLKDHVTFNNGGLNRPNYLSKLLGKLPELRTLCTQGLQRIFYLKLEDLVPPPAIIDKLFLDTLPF
Oxysterols receptor LXR-alpha (Homo sapiens), sequence (Q13133 whole entry, looked up, the tested form may be a part): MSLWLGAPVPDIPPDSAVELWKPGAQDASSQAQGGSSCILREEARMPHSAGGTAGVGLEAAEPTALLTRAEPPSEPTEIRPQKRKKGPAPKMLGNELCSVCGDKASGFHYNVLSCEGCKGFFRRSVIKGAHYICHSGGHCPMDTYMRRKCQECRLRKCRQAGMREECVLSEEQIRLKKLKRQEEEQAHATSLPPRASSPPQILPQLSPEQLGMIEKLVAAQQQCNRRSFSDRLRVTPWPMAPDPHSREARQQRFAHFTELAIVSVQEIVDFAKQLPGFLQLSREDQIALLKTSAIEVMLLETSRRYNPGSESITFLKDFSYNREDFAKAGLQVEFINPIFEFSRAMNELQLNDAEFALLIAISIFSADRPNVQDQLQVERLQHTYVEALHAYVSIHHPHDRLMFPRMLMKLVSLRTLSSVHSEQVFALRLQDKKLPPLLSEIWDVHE
Nuclear receptor subfamily 1 group I member 2 (Homo sapiens), sequence (O75469 whole entry, looked up, the tested form may be a part): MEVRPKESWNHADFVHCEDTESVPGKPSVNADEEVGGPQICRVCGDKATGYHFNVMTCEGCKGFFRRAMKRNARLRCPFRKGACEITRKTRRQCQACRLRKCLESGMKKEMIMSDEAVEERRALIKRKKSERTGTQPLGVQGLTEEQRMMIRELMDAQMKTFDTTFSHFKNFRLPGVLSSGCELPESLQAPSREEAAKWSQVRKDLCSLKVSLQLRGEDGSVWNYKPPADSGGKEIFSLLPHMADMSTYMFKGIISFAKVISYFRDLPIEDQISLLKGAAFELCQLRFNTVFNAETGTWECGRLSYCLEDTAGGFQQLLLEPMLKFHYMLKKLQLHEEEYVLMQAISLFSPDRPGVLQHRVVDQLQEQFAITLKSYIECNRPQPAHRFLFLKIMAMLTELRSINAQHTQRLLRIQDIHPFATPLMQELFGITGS
Bile acid receptor (Homo sapiens), sequence (Q96RI1 whole entry, looked up): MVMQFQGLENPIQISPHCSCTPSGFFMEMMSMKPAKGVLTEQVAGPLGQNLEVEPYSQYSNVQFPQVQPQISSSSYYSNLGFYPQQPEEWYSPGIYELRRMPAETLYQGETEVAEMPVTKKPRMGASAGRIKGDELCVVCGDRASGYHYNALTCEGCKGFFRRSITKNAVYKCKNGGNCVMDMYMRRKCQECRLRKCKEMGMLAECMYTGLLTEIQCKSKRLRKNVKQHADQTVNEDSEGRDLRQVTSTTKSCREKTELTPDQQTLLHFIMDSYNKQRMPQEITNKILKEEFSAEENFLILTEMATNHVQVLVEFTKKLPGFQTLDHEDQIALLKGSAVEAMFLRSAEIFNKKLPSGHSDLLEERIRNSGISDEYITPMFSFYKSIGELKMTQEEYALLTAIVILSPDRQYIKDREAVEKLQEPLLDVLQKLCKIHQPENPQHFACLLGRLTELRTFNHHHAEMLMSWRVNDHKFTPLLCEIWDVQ
Retinoic acid receptor RXR-alpha (Homo sapiens), sequence (P19793 whole entry, looked up, the tested form may be a part): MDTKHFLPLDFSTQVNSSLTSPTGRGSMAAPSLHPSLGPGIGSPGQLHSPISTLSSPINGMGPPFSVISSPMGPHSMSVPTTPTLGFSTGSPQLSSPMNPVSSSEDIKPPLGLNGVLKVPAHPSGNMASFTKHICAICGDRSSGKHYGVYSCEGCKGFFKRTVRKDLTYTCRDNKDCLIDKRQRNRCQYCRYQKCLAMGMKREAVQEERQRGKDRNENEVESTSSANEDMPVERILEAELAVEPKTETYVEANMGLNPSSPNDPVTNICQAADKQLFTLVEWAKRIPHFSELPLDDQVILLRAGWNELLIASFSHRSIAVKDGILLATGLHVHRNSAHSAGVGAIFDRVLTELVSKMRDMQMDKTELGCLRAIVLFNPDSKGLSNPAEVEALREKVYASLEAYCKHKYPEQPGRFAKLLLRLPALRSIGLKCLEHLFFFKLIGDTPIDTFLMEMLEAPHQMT
Glucocorticoid receptor (Homo sapiens), sequence (P04150 whole entry, looked up, the tested form may be a part): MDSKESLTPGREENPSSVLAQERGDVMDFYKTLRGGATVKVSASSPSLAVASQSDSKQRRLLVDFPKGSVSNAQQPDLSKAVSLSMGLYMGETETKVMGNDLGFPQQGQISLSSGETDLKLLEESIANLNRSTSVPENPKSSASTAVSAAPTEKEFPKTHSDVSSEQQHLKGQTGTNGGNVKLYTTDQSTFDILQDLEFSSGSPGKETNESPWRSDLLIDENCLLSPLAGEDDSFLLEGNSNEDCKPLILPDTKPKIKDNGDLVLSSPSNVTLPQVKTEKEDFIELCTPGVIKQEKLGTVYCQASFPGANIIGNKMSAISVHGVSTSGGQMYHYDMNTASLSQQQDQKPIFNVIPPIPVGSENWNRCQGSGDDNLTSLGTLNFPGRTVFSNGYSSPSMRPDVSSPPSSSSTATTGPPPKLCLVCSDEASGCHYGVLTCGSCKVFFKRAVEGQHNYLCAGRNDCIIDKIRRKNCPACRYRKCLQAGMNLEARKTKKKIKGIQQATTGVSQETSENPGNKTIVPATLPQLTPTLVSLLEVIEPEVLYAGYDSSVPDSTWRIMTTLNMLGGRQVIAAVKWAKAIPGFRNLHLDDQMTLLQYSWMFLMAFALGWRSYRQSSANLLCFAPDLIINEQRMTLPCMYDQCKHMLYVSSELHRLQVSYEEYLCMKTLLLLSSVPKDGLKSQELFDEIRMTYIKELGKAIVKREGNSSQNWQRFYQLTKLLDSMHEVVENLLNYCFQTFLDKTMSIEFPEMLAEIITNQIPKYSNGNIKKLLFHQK
human RAR-related Orphan Receptor gamma (RORg), RORC (gene 6097), sequence (P51449 whole entry, looked up, the tested form may be a part): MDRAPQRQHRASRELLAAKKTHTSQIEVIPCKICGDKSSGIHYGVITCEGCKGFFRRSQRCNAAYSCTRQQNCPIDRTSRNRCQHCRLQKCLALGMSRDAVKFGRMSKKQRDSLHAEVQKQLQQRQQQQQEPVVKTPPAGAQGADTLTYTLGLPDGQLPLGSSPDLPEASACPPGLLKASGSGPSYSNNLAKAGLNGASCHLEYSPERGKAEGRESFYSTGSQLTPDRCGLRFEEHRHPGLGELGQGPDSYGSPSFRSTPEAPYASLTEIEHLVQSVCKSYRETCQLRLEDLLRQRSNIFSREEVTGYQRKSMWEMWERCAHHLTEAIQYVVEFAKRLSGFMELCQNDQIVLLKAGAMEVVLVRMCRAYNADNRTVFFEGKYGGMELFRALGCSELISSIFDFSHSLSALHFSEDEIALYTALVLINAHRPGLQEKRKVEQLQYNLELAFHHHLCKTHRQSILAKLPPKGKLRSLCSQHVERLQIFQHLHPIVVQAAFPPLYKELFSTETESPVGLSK

Take `CC(C)CCCCCCCOP(=O)(Oc1ccccc1)Oc1ccccc1`: the compound was called inactive in assay [1], in assay [2], in [3], in assay [4], in assay [6] and in assay [7]. In addition, the call in [9], in [10] and in assay [11] was inactive. The AC50 in assay [5] was 26.6 µM (active); in assay [8] it was 0.711 µM (active).

For the compound `CCCCCCC1CCOC1=O` (configuration not stated), the outcome in [12], in [13], in [4], in assay [6], in assay [14] and in assay [8] was inactive. The compound was classed as inactive in assay [15].

Consider `CCC(C)(C)O`, for which the outcome in assay [3], in assay [4], in [5], in assay [16], in assay [10] and in [17] was inactive. For the same compound, in [18], the result was inactive.

With `O=P1(NCCCl)OCCCN1CCCl` (configuration not stated), the compound was classed as inactive in [12], in assay [13], in [4], in [6], in assay [8] and in [15]. In addition, the call in [10], in assay [17] and in assay [18] was inactive.

Turning to `C=Cc1cccc(CCl)c1`, the call in [1], in assay [3], in [13], in assay [5], in assay [6] and in [14] was inactive. The outcome in assay [16], in assay [10] and in assay [11] was inactive.

Regarding `CCOP(=O)(OCC)OCC`, the result in assay [12], in assay [2], in [3], in assay [13], in assay [4] and in assay [19] was inactive. Also, the call in [14], in assay [7], in assay [8], in assay [15], in [16] and in [20] was inactive. For the same compound, the compound was called inactive in assay [9], in [10] and in assay [11].

For the compound `CC(C)(O)C#N`, the result in [12], in assay [1], in assay [3], in assay [19], in assay [5] and in assay [8] was inactive. Moreover, the outcome in assay [9], in [11], in assay [17] and in assay [18] was inactive.

Take `[Cl-].[Cl-].[Cl-].[Yb+3]`: the call in assay [19], in assay [5], in assay [8], in assay [15], in assay [16] and in assay [10] was inactive. In assay [11], the outcome was inactive.

As to `CC(C)CCCCCCCOC(=O)c1ccccc1C(=O)OCCCCCCCC(C)C`, the compound was called inactive in assay [1], in assay [13], in assay [4], in assay [8], in [15] and in assay [16]. Also, the result in [20], in [10], in assay [17] and in assay [18] was inactive.

`Oc1cc(Cl)ccc1Cl`: the outcome in assay [12], in assay [2], in [13], in [4], in assay [14] and in assay [7] was inactive. Further, the result in [8], in [20], in assay [10], in [11], in assay [17] and in assay [18] was inactive.

In the case of `C=CC(=O)OC`, the compound was classed as inactive in assay [12], in assay [1], in [2], in assay [3], in [5] and in [6]. Further, the compound was classed as inactive in assay [14], in assay [16], in [9], in [10] and in assay [11].

On to `O=C1C=CC(=O)C=C1`, for which the outcome in assay [3], in [5], in assay [14], in assay [8], in assay [15] and in [10] was inactive. The result in assay [17] and in assay [18] was inactive. In addition, the AC50 in assay [11] is 72.3 µM (active) and 76.5 µM (active).

What is called AC50 is the midpoint of the concentration-response curve, whichever way the signal moves.

The values are drawn from PubChem BioAssay (EPA / NIEHS).
